In the library only some 1.2% were active in any assay of this set; here they are far more common.
HTT ATP protect: Huntington cell model cytoprotection by ATP luminescence. PC12 HTT-Q103 induced, cytoprotection, ATP luminescence, 40 h. Potency, µM (titrated, usually from 56.4 µM), for the others: cytoprotection (ATP increase), most hits filed as activators. 230,000 compounds, 0.14% hits. AID 1471; further: potency means the concentration at half of the fitted maximal effect; % of control where 0% means no effect; nearly all actives have a fitted effect of over 45% in size
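Rat PC12, Q103 Htt exon1-GFP fusion, ecdysone promoter; tebufenozide inducer 100 nM final; compound titration; qHTS, 1500 cells/well; ATPlite luminescent read.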
HttQ103 aggreg: inhibitors of mutant huntingtin aggregate formation in PC12 cells; PC12 HttQ103-GFP aggregates, Acumen cytometry, 40 h; 220,000 compounds, 1.1% hits; AID 1688; Potency, µM (top dose mostly 46.1 µM), inactives show at the top dose activity change, negative = inhibition, actives largely listed as inhibitors; further: potency means the concentration at half of the fitted maximal effect; on the % scale 0 is the no-effect control and ±100 the full control effect; nearly all actives have a fitted effect of over 60% in size
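Using laser scanning cytometry, GFP-positive aggregates were counted after lysis of PC12 cells induced with 100 nM tebufenozide to express HTT exon 1 Q103–GFP. Compounds were tested in titration.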
aGal spleen mod: inhibitors or activators of human alpha-galactosidase in spleen homogenate; P06280; Potency, µM (series often up to 80 µM), for the others: top-dose activity change, negative = inhibition, hits mostly inhibitors; 240,000 compounds, 0.008% hits; human spleen homogenate, 4MU-alpha-Gal fluorescence, 40 min;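 further: potency means the concentration at half of the fitted maximal effect; 0% = enzyme with vehicle and -100% = no enzyme basal signal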
Target sequence (P06280 32-429 limits assumed): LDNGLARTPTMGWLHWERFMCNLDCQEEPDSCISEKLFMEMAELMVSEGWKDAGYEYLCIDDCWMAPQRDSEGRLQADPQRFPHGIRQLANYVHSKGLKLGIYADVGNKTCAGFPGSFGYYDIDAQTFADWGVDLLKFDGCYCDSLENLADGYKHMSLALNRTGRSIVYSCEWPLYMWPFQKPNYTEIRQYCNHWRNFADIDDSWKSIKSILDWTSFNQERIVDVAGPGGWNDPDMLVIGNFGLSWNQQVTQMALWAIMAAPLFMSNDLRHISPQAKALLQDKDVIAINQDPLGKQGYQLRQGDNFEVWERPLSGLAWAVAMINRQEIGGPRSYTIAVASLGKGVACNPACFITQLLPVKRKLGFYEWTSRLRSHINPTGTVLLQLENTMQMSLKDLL
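Human spleen homogenate (1 ug) was the enzyme source, with 4-methylumbelliferyl-alpha-D-galactopyranoside (1 mM final) in pH 5.0 citrate buffer with 0.01% Tween-20. Compounds were titrated; after 40 min at 37C, NaOH/glycine stop, 4-MU fluorescence read; AC50 from Hill fits.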
GLA inh pH 4.5: alpha-galactosidase A (human) inhibition, pH 4.5; P06280; purified enzyme, 4-MU-alpha-Gal fluorescence, pH 4.5; activity change, negative = inhibition, % at 105 µM; 230,000 tested, under 10 active;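 further: 0% = full activity with enzyme and -100% = basal without enzyme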
ERK EGF inh: inhibitors of EGF-stimulated ERK signaling pathway. 130,000 compounds, 0.41% hits. HEK293-V1b, EGF-stimulated phospho-ERK AlphaScreen. AID 1454. Potency, µM (doses to about 11.5 µM), without a hit: at the top dose activity change, negative = inhibition, actives largely listed as inhibitors;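 further: potency means the concentration at half of the fitted maximal effect; plate controls were stimulated vehicle wells for no effect and unstimulated vehicle basal for full effect; nearly all actives have a fitted effect of over 55% in size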
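Concentration-response of compounds against EGF-driven ERK phosphorylation in V1b-expressing HEK293 cells; 30 min preincubation, 5 min EGF, AlphaScreen detection; Normalized to DMSO basal and 25 nM EGF.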
The depositor's hits bear a star; ? = inconclusive; . = no result given; ! = not confirmed by another sample; [ ] = another dose, or the depositor's remark. The call rests on the fitted dose curve; in most records, active means well fitted curve in the direction sought with a large enough effect; inconclusive means small, poorly fitted or top-dose-only effect, or another doubt; inactive means no such curve, though single readings can be large; an effect the other way counts as inactive or inconclusive.

SMILES | HTT ATP protect | HttQ103 aggreg | aGal spleen mod | GLA inh pH 4.5 | ERK EGF inh
Cc1ccccc1C1CC(=O)Oc2ccc(O)cc21 (centres undefined) | 13.6%[96.6 µM] | . | 15.2%[119 µM] | -6.7 | .
COc1ccc(CNCCC(c2ccccc2)C2CCOC(C)(C)C2)cc1 (centres undefined) | . | -0.9% | -3.2% | -3.6 | 1.6%
Nc1ccc(C(=O)NCC(=O)O)cc1 | 3.16µM*! | -9.9%[20.6 µM] | -15.9% | 8.6 | -0.7%
CC(C)(C)c1ccc(C(=O)NCCCN2CCN(CCCNC(=O)c3ccc(C(C)(C)C)cc3)CC2)cc1 | -53.9%[10 µM] | 7.08µM* | 3.1% | ? | ?
O=[N+]([O-])c1cccc(CSc2ncnc3ccccc23)c1 | 2.24µM* | 14.6% | -7.1% | -6.0 | 3.1%
CCN(CC)CCC(c1ccc(N(C)C)cc1)c1c(OC)cc(OC)c2c1OC(=O)CC2c1ccc(OC)cc1 (centres undefined) | . | . | 6.0% | . | .
N#Cc1c(-c2ccccc2)c(C#N)c2nc3ccccc3n2c1N | 2.2%[10 µM] | -19.2% | 2.6% | -1.9 | -7.7%
CCOC(=O)Cc1c(C)nc2c(-c3ccc(Cl)cc3)c(C)[nH]n2c1=O | -67.9% | 17.8µM* | 6.9% | -11.4 | .
CNc1ncnc2c1ncn2[C@@H]1O[C@@H](CO)[C@H](O)[C@@H]1O | 12.4%[1.9 µM] | . | . | . | .
Cc1nn(-c2ccccn2)c2c1-c1nc(N)ncc1CC2 | -57.4% | 11.2µM* | -22.6% | -8.3 | .
O=C1C(Nc2ccc(O)cc2)=C/C(=N/S(=O)(=O)c2cccs2)c2ccccc21 | -56.9%[10 µM] | 2.51µM* | 11.7% | 4.0 | 17.8µM*
Nc1nc(N)nc(-c2cc(Cl)ccc2Cl)n1 | 7.94µM* | 0.5% | 4.3% | . | .
O=c1[nH]c2ccccc2n1CCCSCCCn1c(=O)[nH]c2ccccc21 | -26.7%[0.074 µM] | 11.2µM* | 26.9% | -7.5 | .
O=C(c1ccc(N2CCCCC2)c([N+](=O)[O-])c1)N1CCOCC1 | -40.9% | 19.5% | -3.4% | 1.7 | .
CC(C)NC(=O)Cn1nnc(-c2ccc(Cl)cc2)n1 | -16.9%[10 µM] | 12.6µM* | 0.8% | 1.8 | .
CC1(C)CC(N2CCN(c3ccccc3)CC2)=CC(=[N+]2CCCC2)C1 | -36.3%[10 µM] | 3.98µM* | 6.0% | -0.7 | .
COc1ccc(N2CCC(CNC(=S)Nc3cc(C)cc(C)c3)C2)cc1 (centres undefined) | 15.9%[10 µM] | 23.8%[9.22 µM] | 1.0% | -5.2 | 14.1µM*
O=S1(=O)C2CC3CCC2(CN1Cc1ccccc1)O3 (centres undefined) | . | . | 0.0% | . | .
CSc1nc(Oc2ccc3ccccc3c2)c2ccccc2n1 | -24.3%[10 µM] | 10µM* | 2.2% | -12.9 | .
CCCOc1ccc(C(=O)NNC(=S)NC(C)=O)cc1 | -33.5% | ? | 14.3% | -11.1 | .
Oc1ccc(Br)cc1-c1nc2cnccn2c1NC1CCCC1 | 15.1% | 20µM* | -15.8% | -11.4 | .
O=C(NC(=S)Nc1ccccc1O)c1ccc(-c2ccc(Cl)cc2)o1 | -61.5% | 11.2µM* | -2.0% | -0.2 | .
CC12CCC=CC1C(c1ccc(F)c(Br)c1)N(Cc1ccccc1)C2=O (centres undefined) | . | . | -1.9% | . | .
Nc1cc(C(=O)O)c(N)c2c1C(=O)c1ccccc1C2=O | -14.8%[10 µM] | 5.4%[9.22 µM] | 4.4% | -2.7 | 28.2µM*
CCN(CC)c1ccc(/C=N/N2CCN(Cc3ccc(C)cc3)CC2)c(O)c1 | -13.6% | 0.631µM* | -24.8% | -3.7 | .
SMILES | HTT ATP protect | HttQ103 aggreg | aGal spleen mod | GLA inh pH 4.5 | ERK EGF inh
CCOC(=O)c1c(NC(=O)CSc2nc3c(c(=O)n(C)c(=O)n3C)n2C(C)C)sc(C)c1C | -27.8%[10 µM] | -2.5% | -5.0% | -2.3 | .
CC(=O)N[C@H]1CSSC[C@@H](C(=O)N2CCC[C@H]2C(=O)N2CCC[C@H]2C(=O)N[C@@H](CCCCN)C(=O)N[C@@H](CC(=O)O)C(N)=O)NC(=O)CNC(=O)[C@H](Cc2c[nH]c3ccccc23)NC(=O)[C@H](CCCNC(=N)N)NC(=O)[C@@H](Cc2ccc3ccccc3c2)NC(=O)[C@H](Cc2cnc[nH]2)NC(=O)[C@H](CCC(=O)O)NC1=O | . | . | -8.5% | . | .
CC(C)CCn1c(N)c(S(=O)(=O)c2cccs2)c2nc3ccccc3nc21 | -11.7%[0.074 µM] | 11.2µM* | ? | ? | .
COc1ccc(NC(=S)N(CCCN2CCOCC2)Cc2cn(C)c3ccccc23)cc1OC | -24.8%[10 µM] | -26.9% | 3.5% | -19.8 | 5.3%
CC(C)n1nnnc1SCC(=O)NCc1ccc2c(c1)OCO2 | 14.4% | 6.2% | 1.1% | 15.0 | .
COc1ccc(-c2cc(=O)c(C(=O)c3ccc(C)cc3)n[nH]2)cc1 | -19.7%[10 µM] | 13.7% | 39.8µM* | 11.3 | 1.0%
COc1ccc(CN(CCC(c2ccccc2)C2CCOC(C)(C)C2)C(C)=O)cc1 (centres undefined) | -14.4%[10 µM] | 12.6µM* | 2.3% | -6.1 | 4.6%
O=C(COC(=O)c1ccc2c(=O)n3c(nc2c1)CCC3)NC1CCS(=O)(=O)C1 (centres undefined) | -24.4% | 0.0063µM* | 21.7% | 2.7 | -5.0%
CC(C)C[C@H](NC(=O)[C@H](CC(C)C)NC(=O)[C@@H](Cc1c[nH]c2ccccc12)NC(=O)[C@H](Cc1ccccc1)NC(=O)[C@@H](Cc1c[nH]c2ccccc12)NC(=O)[C@H](CCC(N)=O)NC(=O)[C@H](CCC(N)=O)NC(=O)[C@@H]1CCCN1C(=O)[C@H](CCCCN)NC(=O)[C@@H]1CCCN1C(=O)[C@H](N)CCCN=C(N)N)C(N)=O | . | . | 7.0% | . | .
Nn1cc(Br)c(=O)[nH]c1=O | -23.1% | . | -2.7% | . | .
CC(SCC(=O)NC(C)C1CC2CCC1C2)C(=O)O (centres undefined) | 0.891µM* | 16.0% | 1.5% | -2.8 | 2.2%
CCCCCCCCCCCCCCCC[n+]1cccc(C(=O)N(CC)CC)c1 | -99.0%[10 µM] | ? | -1.5% | 2.8 | 8.3%
O=C(/C=C/c1ccc(N2CCCCC2)c([N+](=O)[O-])c1)c1ccc(O)cc1 | -4.7%[10 µM] | 17.8µM* | 2.0% | -0.4 | ?
CCCCCCCCNC(C)C(O)c1ccc(SC(C)C)cc1 (centres undefined) | -97.7% | ? | 4.5% | -14.8 | 35.5µM*!
Cn1c(N=Nc2ccc(N3CCOCC3)cc2)[n+](C)c2ccccc21 | . | . | 6.8% | 5.4 | 15.8µM*
Cc1ccc(Nc2c(-c3ccccc3O)nc3cnccn23)cc1 | -25.0% | -9.0% | -9.6% | -3.0[21.1 µM] | 25.1µM*
COc1ccc(C=C2c3ccccc3C(=O)c3ccccc32)cc1O | . | . | 2.3% | . | .
CCCCCCCCC1OC1CCCCCCCC(=O)O (centres undefined) | 0.3% | . | 8.1% | 5.9 | -14.5%
COc1ccc(NC(=O)N2CCc3nc(-c4ccc(OC)cc4C)c4c(c3C2)CO[C@@H](c2ccccc2)C4)cc1 | -9.2%[10 µM] | . | 0.4%[17.5 µM] | -4.0 | .
O=C(O)Cn1c(=O)oc2cc(S(=O)(=O)NC3CCCCC3)ccc21 | -10.2% | . | . | . | .
COC(=O)/C(=C\C(=O)c1ccc([N+](=O)[O-])cc1)Nc1ccc(OC)cc1 | 3.9%[10 µM] | 7.5%[9.22 µM] | 7.7% | 1.9 | 12.6µM*
Cc1nn(-c2ccccc2)c(Cl)c1/C=N/NC(=O)C1COc2ccccc2O1 (centres undefined) | 8.5%[10 µM] | 5.7% | -10.0% | -20.2 | -7.1%
CN(C)S(=O)(=O)c1ccc2c(c1)nc(CCC(=O)NCc1ccc(Cl)cc1)n2C | 0.631µM* | ? | 1.9% | 2.8 | -14.7%
